The values that follow come from PubChem BioAssay (Tox21).

Records with an inconclusive call do not appear. A number with no mark means an inactive call. The source made the active and inactive calls. Calls follow the shape of the dose curve; as a rule, active = well fitted cell-killing curve with a large enough effect in the repeat runs; inconclusive = weak or mixed curves; inactive = flat fitted curve, though single readings scatter.
% is scaled to controls: 0 for no effect and ±100 for the full control effect.

A short description of this assay: qHTS RealTime-Glo MT Cell Viability Assay in HepG2 cells - 16 hour (AID 1224885). Also: nearly all actives have a fitted effect of over 50% in size. The following applies: RealTime-Glo luminescence; series mostly up to 76.8 µM. The source says: U.S. Tox21 Program National Center for Advancing Translational Sciences [NCATS] NIH Chemical Genomics Center [NCGC] U.S. Environmental Protection Agency [EPA] National Institutes of Environmental Health Sciences [NIEHS] National Toxicology Program [NTP] U.S. Food and Drug Administration [FDA] Tox21 Assay Overview: Measure of cell viability is critical in the cell-base assay. Analysis of cell viability is necessary for the characterization of cell responses to cytotoxic drugs and environmental stress. A RealTime-Glo MT Cell Viability Assay to monitor cell viability in real time of continues cell culture during 40 hours of compound treatment was used to screen Tox21 10K library compounds in HepG2 cells. The RealTime-Glo MT Cell Viability Assay is a nonlytic, homogeneous, bioluminescent method to measure cell viability in real time using a simple, plate-based method. The assay involves adding NanoLuc luciferase and a cell-permeant prosubstrate to cells in culture. Viable cells reduce the proprietary prosubstrate to generate a substrate for NanoLuc luciferase. This substrate diffuses from cells into the surrounding culture medium, where it is rapidly used by the NanoLuc Enzyme to produce a luminescent signal. The signal correlates with the number of viable cells, making the assay well suited for cytotoxicity studies.
Tox21 Assay Protocol Summary: The mixture of HepG2 cell suspension and reagents were dispensed at 600cells/6 ul/well in 1536-well tissue culture treated black solid bottom plates using a Multidrop dispenser. After the assay plates were incubated at a 37 C/5% CO2 incubator for 5 hours, 23 nL of compounds dissolved in DMSO, positive and negative controls was transferred to the assay plate by a pintool work station. The plates were incubated at 37 C for 40 hours. The luminescence intensity were measured at 0h, 8h, 16h, 24h, 32h and 40h time points using ViewLux plate reader during compound treatment.
On to `CC/C=C\CCCCO`, for which the outcome was inactive. Same read-out and setting: for `Cc1ncc(CSSCc2cnc(C)c(O)c2CO)c(CO)c1O` the value was “inactive”; for `Cc1c(F)cc2c(=O)c(C(=O)O)cn3c2c1CCC3C` (stereo not given), “inactive”; for `CCCc1ccc(N)cc1`, “inactive”. `CCCCCCCCN(C)CCCCCCCC`: the molecule was classed as inactive.

Consider `CCCC=O`, for which the molecule was called inactive. Same read-out and setting: then `OCC(O)[C@@H](O)[C@H](O)[C@H](O)CO[C@H]1O[C@H](CO)[C@@H](O)[C@H](O)[C@H]1O` (stereo not given in full), with “inactive”; and `N#CC1(O)CCCCC1`, with “inactive”; and `CCCCCCCCCCCCCCCCCC(=O)OCCCCCCCCCCCCCC(C)C`, with “inactive”. With `C1CCCCCCCCCCC1`, the activity change, negative = cytotoxic is -3.94% [at 15.8 µM]. Take `O=C(O)/C=C/c1ccc(Cn2ccnc2)cc1`: the molecule was classed as inactive. The same measure, in the same setting: then `CCC(=O)Nc1cccc(N)c1`, with “inactive”.

As for `CC(C)CCCCCCN`, the call was inactive.

For the molecule `COC(=O)[C@H]1[C@H]2C[C@@H]3c4[nH]c5cc(OC)ccc5c4CCN3C[C@H]2C[C@@H](OC(=O)COc2ccc(OC)cc2)[C@@H]1OC`, the outcome was inactive. Still for that read-out and setting: then `C=CCn1c(=O)n([C@@H]2O[C@H](CO)[C@@H](O)[C@H]2O)c2nc(N)[nH]c(=O)c21`, with “inactive”. Same read-out and setting: then `NS(=O)(=O)c1cc2c(cc1C(F)(F)F)NC(Cc1ccccc1)NS2(=O)=O` (stereo not given), with “inactive”; and `COC(=O)CCCCCCCCC(=O)OC`, with “inactive”. On the same count and under the same terms, then `CC(O)CN(CCCN(C)C)CCCN(C)C` (stereo not given), with “inactive”; and `CCN(CC)S(=O)(=O)c1ccc(C(=O)O)cc1`, with “inactive”; and `O=C(O)/C=C/c1ccc(/C=C/C(=O)O)cc1`, with “inactive”. Consider `CC(C)(O)C(=O)c1ccc(OCCO)cc1`, for which the call was inactive.

On to `CN(C)CCn1nnnc1SCC1=C(C(=O)O)N2C(=O)[C@@H](NC(=O)Cc3csc(N)n3)[C@H]2SC1`, for which the outcome was inactive.

In the case of `Cc1cc(C)cc(OCC2CNC(=O)O2)c1` (stereo not given), the molecule was classed as inactive. Same read-out and setting: then `CC1=CCC2C(C1)C2(C)C` (stereo not given), with “inactive”; and `CCN1CCN(c2cc3c(cc2F)c(=O)c(C(=O)O)cn3C2CC2)CC1`, with “inactive”. For `Nc1nc(F)nc2c1ncn2[C@@H]1O[C@H](CO)[C@@H](O)[C@@H]1O`, the result was inactive. Still for that read-out and setting: then `C(=C(c1ccccc1)c1ccccc1)c1ccccc1`, with “inactive”; and `c1ccc2cnncc2c1`, with “inactive”. The same measure, in the same setting: for `C1=C\CC/C=C\CC/C=C\CC/1` the value was “inactive”. `CCCCNc1ccccc1`: the molecule was called inactive. The same measure, in the same setting: then `CCCCCCCCCCC1CO1` (stereo not given), with “inactive”. Turning to `NC(=O)CCCCC1CCSS1` (stereo not given), the molecule was classed as inactive.

With `NC(=O)c1ncn([C@@H]2O[C@H](CO)[C@@H](O)[C@H]2O)c1O`, the outcome was inactive. Consider `OC1OC[C@@H](O)[C@H](O)[C@H]1O` (stereo not given in full), for which the molecule was called inactive. Take `CCC(C)(C)C1CCC(OC)CC1` (stereo not given): the result was inactive.

For `CC(C)(C)N(CCO)CCO`, the result was inactive. As to `O=S(=O)(c1cccc2cnccc12)N1CCCNCC1`, the call was inactive. The same measure, in the same setting: for `COc1cccc(OC)c1` the value was “inactive”; for `O=C(O)Cc1cc(I)c(Oc2cc(I)c(O)c(I)c2)c(I)c1`, “inactive”. As for `Cn1ccc2cc3c(cc21)CCN3C(=O)Nc1cccnc1`, the activity change, negative = cytotoxic was -4.07% [at 15.8 µM].
